# Assay outcomes: PubChem BioAssay, The Scripps Research Institute Molecular Screening Center
# Only some compounds are listed: those with a hit (about 3.4% of all), similar ones and a draw of the others.
# FBW7 act = human FBW7 E3 ligase activation, primary screen | Q969H0 | AlphaScreen FBW7–phospho-cyclin E peptide binding, activator screen | normalized activity (activation), % at 26.1 µM | 650,000 tested, 0.13% active; in the data active = normalized activity above about 1.9%;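 also: purified mutant Fbw7 with reduced substrate affinity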
# MITF primary = human MITF inhibition, primary screen; O75030; AlphaScreen MITF homodimerization, bead proximity signal; inhibition, % at 2.6 µM; 650,000 tested, 0.91% active; AID 1259374; in the data active = inhibition above about 50%;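 also: 0% = vehicle wells with protein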
# TEAD-YAP inh = TEAD-YAP interaction inhibition | HEK-TIYL cells, TEAD-Gal4/YAP UAS-luciferase luminescence | inhibition, % at 9.12 µM | 640,000 tested, 1.4% active | AID 1259422; in the data active = inhibition above about 32%;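 also: 0% = median of test compound wells and 100% = reference inhibitor wells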
# GPR151 ag = human GPR151 activation; PathHunter beta-arrestin GPR151 cells, luminescence; 650,000 tested, 1% active; activation, % at 11.2 µM; in the data active = activation above about 4.9%;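 also: 0% = median of compound wells and 100% = cells with positive control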
# Target sequence (Q8TDV0 whole entry, looked up): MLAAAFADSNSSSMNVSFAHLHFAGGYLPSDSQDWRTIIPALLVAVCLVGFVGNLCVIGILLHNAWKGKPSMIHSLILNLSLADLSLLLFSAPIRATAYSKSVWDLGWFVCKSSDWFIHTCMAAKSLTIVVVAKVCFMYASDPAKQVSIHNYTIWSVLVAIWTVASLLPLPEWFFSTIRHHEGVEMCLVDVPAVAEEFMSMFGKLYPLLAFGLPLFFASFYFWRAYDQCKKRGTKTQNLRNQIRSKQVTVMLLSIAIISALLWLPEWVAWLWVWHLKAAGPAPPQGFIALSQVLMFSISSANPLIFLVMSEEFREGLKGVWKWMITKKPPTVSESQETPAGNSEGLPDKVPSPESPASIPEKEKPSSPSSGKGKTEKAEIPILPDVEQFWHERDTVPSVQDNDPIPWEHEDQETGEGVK
# * = called active by the depositor.
SMILES,FBW7 act,MITF primary,TEAD-YAP inh,GPR151 ag
Fc1cc(-c2nc(Nc3ccc(Cn4ccnc4)cc3)ncc2F)cc(N2CCOCC2)c1,0,4,89*,0
Cc1cccc(NC(c2ccncc2)c2ccc3cccnc3c2O)n1 (stereo not drawn),0,113*,68*,-1
O=C(Nc1ccc(OCc2ccccc2)cc1)c1ccc(CN2CCOCC2)cc1,0,7,49*,1
O=C(N/N=C\c1ccc(O)cc1O)c1ccccn1,-1,65*,17,-5
COc1ccc(/C=C2\SC(=Nc3ccccc3)NC2=O)c2ccccc12,0,10,63*,2
CC(C)c1nc2ccc(-c3ccnc(Nc4cccc(C(=O)NC5CC5)c4)n3)cc2c(=O)[nH]1,0,12,-4,0
OCCNc1nc(Nc2ccccn2)nc2c1ncn2-c1ccccc1,0,8,34*,0
OCCNc1nc(-c2cccs2)nc2c1ncn2-c1ccsc1,0,33,67*,0
Cc1ccc(-n2c(C)nc3cc(C(=O)O)ccc32)c(C)c1,0,6,-3,0
O=C(c1ccc2c(c1)OCCO2)C1CCN(C(=O)NC23CC4CC(CC(C4)C2)C3)CC1,0,-1,2,0
COc1cc(NC(=O)c2ccccc2F)c(C(=O)O)cc1OC,0,10,-5,-1
Cc1ccc(-c2nnn(CC(=O)N(CC(=O)NC3CCCCC3)c3ccc(F)cc3)n2)o1,0,-2,7,-1
CCOC(=O)c1c(C)sc2c3c([nH]c12)CCCC3,0,4,62*,1
Cc1cccc(N(C)c2ccnc3c(-c4cccc(C(N)=O)c4)cnn23)c1,0,-10,34*,2
CC1=C(C(=O)Nc2cc(C)ccn2)C(c2ccc(N(C)C)cc2)C2=C(CC(C)(C)CC2=O)N1 (stereo not drawn),0,14,2,-1
Cc1[nH]c2ccccc2c1C(=O)COC(=O)CCC(=O)c1ccc2c(c1)OCCO2,0,4,-6,2
CCCNC(=O)CC(NS(=O)(=O)c1ccc(C)cc1)c1ccc(OC)cc1 (stereo not drawn),0,-1,-3,-1
CCc1nc2sc(C(=O)c3ccc4c(c3)OCO4)c(N)c2cc1C,1,-5,40*,0
CNC(=O)c1ccccc1Nc1cc(NC(=O)Cc2ccccc2)ncc1C(F)(F)F,0,-24,72*,3
CCOc1ccc(-c2cc(C(=O)N/N=C(\C)c3cccc(OC)c3)[nH]n2)cc1,0,-1,52*,-1
CCOc1cc(/C=c2\sc3nc4ccccc4n3c2=O)c(Br)cc1OCC(=O)O,0,-8,-12,0
Cn1c(=O)c2c(nc3n(Cc4ccccn4)c(-c4ccc(Cl)cc4)cn23)n(C)c1=O,0,-5,-4,-1
Nc1ccccc1OC(=O)C1CCN(c2nc3ccccc3[nH]2)CC1,0,5,-7,-1
CN(C)/C=C1\N=C(c2ccccc2Br)OC1=O,0,0,-30,4
CCOc1ccc(OCCCNCCO)cc1,0,18,13,-2
SMILES,FBW7 act,MITF primary,TEAD-YAP inh,GPR151 ag
c1ccc(COc2ccc(CN3CCOCC3)cc2)cc1,0,-14,71*,-4
CC(C)(C)NS(=O)(=O)c1ccccc1,0,7,3,-1
O=C(NCCO)c1cccc(-c2cnc3c(Nc4ccc(F)c(Cl)c4)nccn23)c1,0,10,74*,-4
CCCNS(=O)(=O)c1ccc(F)c(C(=O)Nc2cc(C)ccc2OC)c1,0,-3,-2,0
Cc1ccc(C(=O)Nc2noc3ccccc23)cc1,0,5,76*,-5
Cc1ccc(NC(=O)CSc2ccc3ccccc3n2)c(C)c1,0,-3,76*,-1
CC(C)(C)c1ccc(Oc2c(C(F)(F)F)oc3c(CN4CCCC4)c(O)ccc3c2=O)cc1,0,10,36*,0
Cc1ccccc1C(=O)Nc1ccc(-c2nc3ccc(NC(=O)c4ccccc4C)cc3[nH]2)cc1,0,11,76*,1
COc1cccc(/C=N/NC(=O)c2cc(-c3cccn3C)n[nH]2)c1O,-1,18,38*,0
CC(=O)c1c(C)[nH]c(C(=O)N2CCN(c3ccccc3F)CC2)c1C,0,6,4,0
CCCn1cc(CN2CCN(CC=C(C)C)C(CCO)C2)c(C)n1 (stereo not drawn),0,7,12,0
O=C(/C=C/c1ccccc1)N1CCCc2ccccc21,0,3,-27,2
